An excerpt weighted towards active compounds, which were near 6.2% of everything screened.
KB-3-1 cytotox: KB-3-1 parental cell cytotoxicity | KB-3-1 viability, CellTiter-Glo ATP luminescence, 72 h | Potency, µM (top dose mostly 46.1 µM), hits mostly cytotoxic | 400,000 compounds, 1.4% hits; also: % is scaled to controls: 0 for no effect and ±100 for the full control effect; nearly all actives have a fitted effect of over 60% in size
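Screening of KB-3-1 cells (DMEM, 10% FBS, phenol-red free) ran from lowest to highest compound concentration; after 72 h at 37 °C viability was read luminescently and curves fitted.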
HT1080NT lethal: kills 2HG-producing HT-1080-NT fibrosarcoma cells. HT-1080-NT fibrosarcoma viability, CellTiter-Glo ATP luminescence, 48 h. Potency, µM (series often up to 46.1 µM), without a hit: top-dose activity, negative = less viability, actives largely listed as cytotoxic. 360,000 compounds, 1.6% hits;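 also: NT is the 2HG producing partner of a matched IDH1 knockdown line; 0% = DMSO-treated cells and -100% = media-only wells without cells; nearly all actives have a fitted effect of over 55% in size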
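HT-1080-NT; 750 cells/well; 5% FBS RPMI; 48 h compound, 37 degrees C; CellTiter-Glo luminescence; curve fitting and curve-class assignment.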
HT1080 IDH1KD tx: HT-1080 IDH1 knockdown cell toxicity (counter line). AID 686971. Potency, µM (highest dose often 46.1 µM), for inactives: top-dose activity, negative = toxicity, usual class: cytotoxic. 360,000 compounds, 2% hits. HT-1080 IDH1 knockdown viability, ATP luminescence, 48 h;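 also: 0% = DMSO wells and -100% = cell-free medium wells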
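Using the IDH1-knockdown HT-1080 line run in the same batch and compound series as the NT line, viability after 48 h at 37 °C was determined by CellTiter-Glo luminescence and expressed as % activity.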
S2 tox: viability counter-screen for ATXN expression inhibitors | S2 cells (HEK-293 line with an ATXN2-luciferase reporter) viability, CellTiter-Fluor protease fluorescence, 24 h | Potency, µM (doses to about 56.7 µM), actives largely listed as cytotoxic | 400,000 compounds, 0.49% hits | AID 651635; also: nearly all actives have a fitted effect of over 40% in size
KB-V1 MDR tox: KB-V1 MDR subline cytotoxicity | KB-V1 MDR cells viability, CellTiter-Glo, 72 h | AID 1347076 | 400,000 compounds, 3.4% hits | Potency, µM (series often up to 46.1 µM), most hits filed as cytotoxic; also: % is scaled to controls: 0 for no effect and ±100 for the full control effect; nearly all actives have a fitted effect of over 60% in size
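KB-V1 cells (P-gp-expressing MDR subline of KB-3-1) in phenol-red-free DMEM with 10% FBS were exposed to library compounds over a concentration series for 72 h at 37 degrees C. Viability read by CellTiter-Glo luminescence; concentration-effect curves fitted after normalization.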
ATXN2 expr inh: inhibitors of ATXN2 expression; 360,000 compounds, 0.72% hits; AID 1745845; Potency, µM (top dose mostly 57 µM), for inactives: at the highest dose activity change, negative = inhibition, usual class: inhibitors; HEK-293 ATXN2-luciferase reporter, luminescence, 24 h; also: % is scaled to controls: 0 for no effect and ±100 for the full control effect; nearly all actives have a fitted effect of over 55% in size
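ATXN2-luciferase reporter cells (luciferase flanked by upstream and downstream ATXN2 gene portions) were treated 24 h at 37 °C with compounds at up to 57 uM. SteadyGlo luminescence gave expression; GF-AFC fluorescence gave viability.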
Active calls of the source: *; i = inactive; ? = inconclusive; . = no result shown; ! = a repeat was not active; [ ] = dose if it differs, or a comment. Calls follow the shape of the dose curve; as a rule, active = well fitted curve in the direction sought with a large enough effect; inconclusive = small, poorly fitted or top-dose-only effect, or another doubt; inactive = no such curve, though single readings can be large; an effect the other way counts as inactive or inconclusive. Potency is read from the fitted curve at half-maximal effect.

SMILES | KB-3-1 cytotox | HT1080NT lethal | HT1080 IDH1KD tx | S2 tox | KB-V1 MDR tox | ATXN2 expr inh
CCc1nc2ccc(C(=O)NCCc3ccc(OC)c(OC)c3)cc2nc1CC | i | -2% | -2% | i | i | -11%
CN(C)c1ccc(-c2csc(C(C)(O)c3cccc(F)c3)n2)cc1 (stereo not drawn) | i | 26µM* | ? | i | ? | 13%
CC(=O)NS(=O)(=O)c1ccc(NC(=O)/C=C/c2cn(-c3ccccc3)nc2-c2ccccc2)cc1 | i | 1% | 8% | i | i | 5%
CCCCOC(=O)c1cc(=O)[nH]c2ccc(C)cc12 | 15µM* | 1% | -3% | i | 18µM* | 1%
COc1cccc(C(=O)N2CCC[C@H]2C(=O)N2CCC[C@H]2C(=O)N[C@H](C)c2ccccc2)c1 | i | 23% | 13% | i | i | -3%
COC(=O)c1ccc(C(=O)OC)c(NC(=S)N2CCC(C)CC2)c1 | i | 8% | 8% | i | 16µM* | 1%
C/C(=N\NC(=O)c1cc(-c2cccnc2)nc2ccccc12)c1ccc(O)cc1O | ? | ? | ? | ? | ? | 4µM*
CN(CC(=O)Nc1cccc(S(=O)(=O)N2CCCC2)c1)CC(=O)Nc1ccc(Cl)c(C(F)(F)F)c1 | ? | 9.2µM* | 18µM* | ? | i | ?
C(=C\c1ccccc1)/CNn1cnnc1 | i | 10% | ? | i | ? | 0%
CCOc1cc(/C=N\NC(=O)c2ccc(NC(=O)C(C)(C)C)cc2)ccc1OC(=O)c1ccc(C)cc1 | i | 11% | 7% | i | i | -6%
COCC1CCN(C(=O)c2cc(COc3ccc(-n4cncn4)cc3)on2)CC1 | i | -10% | 2% | i | i | -3%
Cc1ccc2c(c1)C(c1ccc(F)cc1)N(C(=O)c1cccc(C(F)(F)F)c1)CC(=O)N2 (stereo not drawn) | i | . | . | ? | i | ?
COc1ccc(C2C(C(=O)Nc3cccnc3)=C(C)Nc3nc(SCc4ccccc4)nn32)cc1 (stereo not drawn) | i | . | . | i | ? | -1%
CCc1cccc(C)c1NC(=O)Cn1c(=O)n(-c2ccc(C)cc2)c(=O)c2c1cnn2C | i | . | . | i | i | 0%
Cc1ccc(NC(=O)CSc2nc3c(cc2C#N)C(=O)CCC3)cc1S(=O)(=O)N(C)C | i | 5% | -5% | ? | i | -14%
O=C(Nc1ccc2nc(-c3cccnc3)[nH]c2c1)C12CC3CC(CC(C3)C1)C2 | 11µM* | 13µM* | 18µM* | ? | ? | 4%
CCN1CCN(Cc2ccc(NC(=O)c3ccc(C)c(NC(=O)c4cccc5[nH]ccc45)c3)cc2C(F)(F)F)CC1 | 16µM*! | ? | ? | . | ? | ?
CCCCNC(=O)CSc1nc2ccccc2c(=O)n1Cc1ccc2c(c1)OCO2 | i | 1% | 2% | . | i | .
COc1ccc(CNC(=O)c2ccc3c(c2)N=C(C)c2c(C)ccc(C)c2S3)cc1 | 4.6µM* | . | . | ? | 1.8µM* | 2%
COc1cc2c(cc1NC(=O)COC(=O)[C@@H](NC(=O)c1ccccc1)C(C)C)oc1ccccc12 | i | -14% | -3% | i | 9.2µM* | 19%
O=c1[nH]c(SCc2ccc(Cl)cc2)nc2ccccc12 | ? | 1% | 1% | i | i | -5%
COc1ccccc1NS(=O)(=O)c1cccc(C(=O)NCC(c2ccccc2OC)N2CCCC2)c1 (stereo not drawn) | i | -11% | -7% | i | i | -15%
N#Cc1c(N2CCCC2)nc(N)c2c(N)nc(N3CCCC3)cc12 | ? | -20% | -26% | i | 0.73µM* | 41%
O=C(NCCc1nc(-c2ccc(F)cc2)no1)c1ccc(F)cc1 | i | 8% | 11% | i | i | -17%
O=C(N/N=C/C1=C(N2CCOCC2)C(=C\c2ccccc2)/CC1)Nc1ccccc1 | i | ? | 7.3µM* | ? | i | -15%
SMILES | KB-3-1 cytotox | HT1080NT lethal | HT1080 IDH1KD tx | S2 tox | KB-V1 MDR tox | ATXN2 expr inh
Clc1ccc(CNc2ncnc3nc[nH]c23)cc1 | i | . | . | . | i | .
Cc1cccc2c1NC(=O)/C2=C\C(=O)c1cccs1 | i | 18µM* | 16µM* | i | ? | ?
Cc1ccc(C(C)OC(=O)C2(C)CCC(C(=O)O)C2(C)C)cc1 (stereo not drawn) | . | . | . | i | . | 14%
CN1CCN(c2ccc(Cl)cc2NC(=O)c2cccc(S(=O)(=O)N(C)C)c2)CC1 | i | ? | 14%[9.24 µM] | i | i | -21%
Clc1ccc(Nc2nc(Nc3ccc(Cl)cc3)nc(N3CCOCC3)n2)cc1 | i | . | . | . | i | .
OC(Cc1cccnc1)c1ccccc1 (stereo not drawn) | i | 12% | 27% | ? | i | 12%
C=CCn1c(-c2ccc(Cl)cc2)c[nH]c1=S | 21µM* | 0% | -8% | i | 23µM* | 5%
CCCCCC[C@@H](CCC)C(=O)O | . | . | . | i | . | -13%
CC1=C(C(=O)Nc2ccccc2)C(c2cccc(Cl)c2)n2nc(SCC(=O)c3ccc(C)cc3)nc2N1 (stereo not drawn) | i | . | . | i | i | 7%
COCCCNC(=O)c1cnn(-c2ncc3c(n2)-c2ccccc2CCC3)c1C | . | . | . | i | . | .
CC(C)OCCCNC(=O)c1ccc2c(c1)N(Cc1c(F)cccc1Cl)C(=O)c1ccccc1S2 | i | . | . | i | i | ?
Cc1cccc(Nc2nc(-c3sc(C)nc3C)cs2)c1 | ? | 26µM* | ? | i | ? | -5%
OCC1OC(n2cnc3c(/C=C(\O)c4ccccc4)ncnc32)C(O)C1O (stereo not drawn) | ? | ? | 15µM* | ? | ? | -9%
CC[n+]1c2ccccc2cc2ccccc21 | ? | . | . | . | i | .
COc1cc(C2CC(=O)Nc3n[nH]c(-c4ccccc4)c32)cc(OC)c1OC (stereo not drawn) | 21µM* | ? | ? | ? | i | 2%
CCOC(=O)c1sc2nc(CSc3ccccc3)nc(N3CCC(C(N)=O)CC3)c2c1C | i | ? | 23µM* | ? | ? | ?
O=C1C=C(c2ccccc2)C[C@H](c2cccs2)[C@H]1n1nnc([N+](=O)[O-])n1 | i | 15µM* | 9.2µM* | 28µM* | 16µM* | ?
O=C(Cc1ccc(-c2ccccc2)cc1)NCc1ccccc1 | 0.082µM* | ? | ? | i | 0.29µM* | 5%
COc1ccc(NC(=O)C(=O)NCCc2ccc(OC)c(OC)c2)c(OC)c1 | i | . | . | i | i | -25%
Cc1ccc(S(=O)(=O)N(CC(=O)N/N=C/c2ccco2)c2cc(Cl)cc(Cl)c2)cc1 | i | ? | ? | i | 18µM* | -28%
CCOC(=O)c1csc(NC(=O)COc2ccc(Cl)cc2Cl)n1 | i | 0% | -2% | i | 23µM* | 3%
CC1(C(=O)Nc2cccc3cccnc23)CCN1Cc1cccc2c1OCO2 (stereo not drawn) | ? | 6.5µM* | ? | 14µM* | ? | 6.3µM*

Bioassay records (PubChem)
